PubChem BioAssay
For some assays here: Entries with a potency or affinity are not part of this list. Results filed as inconclusive are left out. Activity calls are given as the source filed them. Unless noted, the rule behind the calls is not given here.

Assays:
[1] = tested on: XIP peptide (Xip251-270) binding; assay: small-molecule binders of XIP peptide, primary screen, biochemical, small-molecule microarray, fluorescence 635/667 nm, 0.1 µg/mL protein (AID 1182); conditions: fluorescent protein binding, 635 nm; higher = more signal, called active from +8 up or from −8 down unless noted
XIP peptide (Xip251-270) = assay: small-molecule binders of XIP peptide, primary screen, biochemical, small-molecule microarray, fluorescence 635/667 nm, 0.5 µg/mL protein (AID 1183); conditions: small-molecule microarray binding, fluorescence 635 nm; higher = more signal
[2] = Plasmodium falciparum growth inhibition, primary screen, strain 3D7, DAPI fluorescence, 100 nL (AID 1184);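 note: parasites grown inside human red blood cells in medium with human serum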; conditions: P. falciparum 3D7 growth, 3 d, higher = more signal
[3] = target: Homeobox protein Hox-A13 (Mus musculus) (UniProt Q62424); assay: inhibitors of HoxA13-DNA binding, primary screen, biochemical, fluorescence polarization, labeled oligonucleotide (AID 1185); conditions: 15 min; higher = more signal, called active from +8 up or from −8 down unless noted
[4] = inhibitors of hydroxyurea-induced Chk1 phosphorylation, primary screen, imaging, HeLa, phospho-Chk1 antibody, percent positive cells (AID 1186); conditions: hydroxyurea-induced phospho-Chk1 immunofluorescence imaging, higher = more signal
[5] = inhibitors of hydroxyurea-induced Chk1 phosphorylation, primary screen, imaging, HeLa, phospho-Chk1 nuclear intensity (AID 1187); conditions: hydroxyurea-induced phospho-Chk1 immunofluorescence imaging, higher = more signal
[6] = Cryptococcus neoformans growth inhibition, dose response, Alamar Blue, cherry-picks (AID 686998;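 active = falling signal with fitted half-maximal potency no higher than twice the top valid tested dose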)
[7] = inducers of Cryptococcus neoformans cell lysis, dose response, AK release luminescence, cherry-picks (AID 687000;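 active = fitted dose curve reaches 40% lysis signal rise at or below the highest valid concentration tested for that sample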;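 note: luminescent detection of adenylate kinase leaking from lysed yeast; 0% = median neutral control signal and 100% = double that signal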)
[8] = HepG2 cell cytotoxicity, dose response, cytotoxicity control, cherry-picks, set 2 (AID 687002;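 active = a dose-response fit showing signal loss, with half-maximal concentration no higher than twice the top tested dose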)

Homeobox protein Hox-A13 (Mus musculus), sequence (Q62424 whole entry, looked up): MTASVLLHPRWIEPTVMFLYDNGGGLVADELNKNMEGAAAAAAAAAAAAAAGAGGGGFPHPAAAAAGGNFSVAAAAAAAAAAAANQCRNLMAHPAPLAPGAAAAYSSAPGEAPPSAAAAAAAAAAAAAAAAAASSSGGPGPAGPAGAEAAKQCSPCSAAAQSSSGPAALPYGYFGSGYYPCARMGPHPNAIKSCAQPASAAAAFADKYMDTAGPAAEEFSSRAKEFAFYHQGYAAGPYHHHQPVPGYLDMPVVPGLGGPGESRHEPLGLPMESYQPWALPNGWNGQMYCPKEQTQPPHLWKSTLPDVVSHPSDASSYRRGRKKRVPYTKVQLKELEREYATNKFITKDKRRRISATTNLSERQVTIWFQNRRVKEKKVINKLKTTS

SMILES | composite z-score [1] | composite z-score (XIP peptide (Xip251-270)) | z-score [2] | z-score [3] | z-score [4] | z-score [5] | outcome [6] | outcome [7] | outcome [8]
CCOC(=O)[C@H]1CC=C2C(=O)Oc3ccc(Br)cc3[C@@H]21 | 0.874 (inactive) | 0.694 | -0.5 | -6.05 (inactive) | 0.439 (inactive) | 0.286 (inactive) |  |  | 
CCCc1cc2c(n1Cc1ccco1)C(C)C1CN(C(=O)c3ccccc3)C(C)(C(=O)OC)C21 (stereo unspecified) | 1.32 (inactive) | 0.741 | 0.0125 | -4.51 (inactive) | 0.586 (inactive) | 0.875 (inactive) |  |  | 
CCCc1cc2c(n1Cc1cccc(Cl)c1)C(C)C1CN(C(=O)c3ccccc3)C(C)(C(=O)OC)C21 (stereo unspecified) | 1.12 (inactive) | -0.589 | -0.413 | -5.79 (inactive) | 0.251 (inactive) | 0.861 (inactive) |  |  | 
COc1cc2c(cc1O)C=[N+](C)CC2 | -1.21 (inactive) | -0.417 | -0.0765 | -2.14 (inactive) | -0.663 (inactive) | -0.875 (inactive) |  |  | 
COc1cc2c(cc1O)C(C)N(C)CC2 (stereo unspecified) | -0.191 (inactive) | 0.229 | -0.563 | -0.569 (inactive) | -0.0732 (inactive) | 0.363 (inactive) |  |  | 
COC(=O)[C@@]1(Cc2ccccc2)[C@H]2c3cc(C(=O)N(C)C)[nH]c3C[C@H]2CN1C(=O)c1ccccc1 | 0.665 (inactive) | -0.456 | 0.747 | -3.47 (inactive) | -0.493 (inactive) | -0.73 (inactive) |  |  | 
C[C@H]1CN([C@@H](C)CO)C(=O)CCCn2nncc2CO[C@H]1CN(C)C(=O)Oc1cccc2ccccc12 |  |  |  |  |  |  | inactive | inactive | inactive
O=c1[nH]c(CN2CC=C(c3ccccc3)CC2)nc2cc(C(F)(F)F)ccc12 |  |  |  |  |  |  |  | inactive | inactive
